# Values quoted from earlier work, collected in PubChem BioAssay AID977608.
# The campaign covered roughly 4,300 compounds. About 4,300 (100%) were called active. No cut-off is given here; in the data, nearly all actives have IC50 up to about 1400 µM. So high a share suggests a set chosen from earlier hits. This is one part of the list. *1 amine or outer side, *2 acyl side, *3 side chain or, on linkers, in order; H or OH if unused. Where a SMILES comes first, the peptide text is derived from it. Square brackets hold non-standard residues; d marks the D form. Residues, ends and D or L forms follow the SMILES beside them. Side-chain parts run from the residue outwards. Peptide text beside a SMILES is read from it. [ ]: non-standard residue; d: D form. The star is where a group is joined. N(2S-NH-3-Ph-propyl)Phe = O=C([C@H](Cc1ccccc1)N(C[C@H](Cc1ccccc1)N[*:3])[*:1])[*:2]; Orn(CH(NH2)2) = NC(N)NCCC[C@H](N)C(=O)O; X1 = CC(N)NCCC[C@H](N)C(=O)*; Nle = CCCC[C@H](N)C(=O)O
# Assay: literature IC50 values for PDB complexes, PDB-derived complexes (AID 977608)
# Settings: PDB protein-ligand complexes
# [1] = protein: metallodependent class II fructose-1,6-bisphosphate aldolase (FBA-tb), PDB entry 4a22 unless noted
smiles,measurement,setting,value
COCCN/C=C1/C(=O)N(C)c2ccc(C(F)(F)F)cc2N(c2ccccc2)C1=O,IC50,[1],"890 nM [protein: HIV-1 capsid protein (N-terminal domain), PDB entry 4inb] (active)"
C[N+](C)(C)CCCP(O)O,IC50,[1],"520 nM [protein: human gamma-butyrobetaine hydroxylase, PDB entry 4bgk] (active)"
O=C(O)c1ccc2cccc(O)c2n1,IC50,[1],"10000 nM [protein: M. tuberculosis's class IIa fructose 1,6-bisphosphate aldolase, MtFBA, PDB entry 4lv4] (active)"
c1csc(-c2cc(CNC34CC5CC(CC(C5)C3)C4)no2)c1,IC50,[1],"16000 nM [protein: Membrane ion channel M2, PDB entry 2ly0] (active)"
COCN1CCC(C(N)=O)CC1,IC50,[1],"300000 nM [protein: ACETYLCHOLINESTERASE, PDB entry 3zlv] (active)"
Cc1cc(S(=O)(=O)N(Cc2cccc(N)c2)[C@H](C)C(=O)NO)ccc1F,IC50,[1],30000 nM [PDB entry 4pku] (active)
Cc1cc(S(=O)(=O)N(Cc2ccccc2)[C@H](C)C(=O)NO)ccc1F,IC50,[1],15200 nM [PDB entry 4pkr] (active)
Cc1cc(S(=O)(=O)N(Cc2ccc([N+](=O)[O-])cc2)[C@H](C)C(=O)NO)ccc1F,IC50,[1],14900 nM [PDB entry 4pkt] (active)
Cc1cc(S(=O)(=O)N(Cc2ccc(CN)cc2)[C@H](C)C(=O)NO)ccc1F,IC50,[1],5600 nM [PDB entry 4pkv] (active)
Cc1cc(S(=O)(=O)N(Cc2cccnc2)[C@H](C)C(=O)NO)ccc1F,IC50,[1],15200 nM [PDB entry 4pks] (active)
FC(F)(F)c1nc2ccccc2[nH]1,IC50,[1],"138 µM [protein: 3-OXOACYL-[ACYL-CARRIER-PROTEIN] REDUCTASE FABG, PDB entry 4bnt] (active)"
CCOC(=O)CC[C@H](C[C@@H]1CCNC1=O)NC(=O)[C@@H](CC(=O)[C@@H](NC(=O)c1cc(C)on1)C(C)C)Cc1ccc(F)cc1,IC50,[1],"1670 nM [protein: 3C proteinase, PDB entry 4ght] (active)"
O=C(CO[P+](O)(O)O)N(O)CCCCO[P+](O)(O)O,IC50,[1],3.2 nM (active)
CCC(CC)O[C@@H]1C[C@@H](C(=O)O)C[C@H](N)[C@H]1NC(C)=O,IC50,[1],"0.79 nM [protein: Neuraminidase, PDB entry 4mwq] (active)"
CCC(CC)O[C@@H]1C[C@H](C(=O)O)C[C@H](N)[C@H]1NC(C)=O,IC50,"protein: Neuraminidase7, PDB entry 4qn7",0.84 nM (active)
same,IC50,"protein: Neuraminidase, PDB entry 4mww",215000 nM (active)
CCC(CC)O[C@@H]1CC(C(=O)O)C[C@H](N)[C@H]1NC(C)=O (stereo not given in full),IC50,[1],"0.5 nM [protein: Neuraminidase, PDB entry 4hzx] (active)"
CCC(CC)O[C@@H]1CC(C(=O)O)=C[C@H](N)[C@@H]1NC(C)=O,IC50,[1],"0.9 nM [protein: Influenza Neuraminidase H3N8, PDB entry 4m3m] (active)"
Nc1c2c(nc3cc(Cl)ccc13)C[C@H]1C=C(CCCCn3cc(CO)nn3)C[C@@H]2C1,IC50,[1],"0.43 nM [protein: ACETYLCHOLINESTERASE, PDB entry 4a16] (active)"
Nc1c2c(nc3cc(Cl)ccc13)C[C@H]1C=C(CCO)C[C@@H]2C1,IC50,[1],"1.1 nM [protein: ACETYLCHOLINESTERASE, PDB entry 4bdt] (active)"
O=C(O)Cc1cc(=O)oc2c(O)c(O)ccc12,IC50,[1],"4800 nM [protein: Reverse transcriptase/ribonuclease H RT RNase H, PDB entry 4qag] (active)"
CC[C@H](C)[C@H]1NC(=O)[C@@H](NC(=O)[C@H](C)[C@H](O)C(C)C)[C@@H](C)OC(=O)[C@@H]2COC(=O)CNC(=O)/C=C/[C@]3(CO3)[C@@H](C)Oc3ccc(cc3)[C@H](NC1=O)C(=O)N(C)[C@@H](Cc1ccccc1)C(=O)N[C@H]([C@@H](C)O)C(=O)N2,IC50,[1],"200 nM [protein: Escherichia coli RNA polymerase, PDB entry 4mex] (active)"
C[C@H](N)C(=O)N[C@@H](C)C(=O)N[C@@H](C)C(=O)O,IC50,[1],"340000 nM [protein: DI-OR TRIPEPTIDE\:H+ SYMPORTER, PDB entry 4d2d] (active)"
C[C@@]1(O)CCN2C(=O)CCc3cccc1c32,IC50,[1],"198000 nM [protein: DUAL SPECIFICITY MITOGEN-ACTIVATED PROTEIN KINASE KINASE 1, PDB entry 3zlw] (active)"
Oc1cc(Cl)ccc1Oc1ccc(Cl)cc1Cl,IC50,[1],"54.7 µM [protein: Enoyl-[acyl-carrier-protein] reductase hERG, PDB entry 4w9n] (active)"
Nc1nc2nc(C(=O)NCCNC(=O)Nc3ccccc3)cnc2c(=O)[nH]1,IC50,[1],209000 nM [PDB entry 4mx1] (active)
Nc1nc2nc(C(=O)NCCNC(=O)O)cnc2c(=O)[nH]1,IC50,[1],28000 nM [PDB entry 4mx5] (active)
NCCCCC[C@@H](C[SeH5])C(=O)O,IC50,[1],"2 nM [protein: Carboxypeptidase B, PDB entry 3wc5] (active)"
CCCC[C@H](NC(=O)[C@H](C)NC(=O)[C@H](CCC(=O)O)NC(=O)[C@H](Cc1ccccc1)NC[C@H](Cc1ccccc1)NC(=O)[C@@H](NC(=O)[C@@H](N)CCCNC(C)N)C(C)C)C(=O)O (stereo partly drawn) (H-[N(2S-NH-3-Ph-propyl)Phe]([Val-X1])EA[Nle]-OH),IC50,[1],"142 nM [protein: HIV-1 PROTEASE (Q7K, L10I, D25N, M36V, M46L, I54V, I62V, L63P, A71V, V82T, I84V, L90M mutation), PDB entry 4gye] (active)"
Nc1ncnc2c1ncn2[C@@H]1O[C@H](CO[P+](=O)O[C@@H]2[C@H](O)[C@@H](CO[P+](O)(O)O[C@@H]3[C@H](O)[C@@H](CO[P+](O)(O)O)O[C@H]3n3cnc4c(N)ncnc43)O[C@H]2n2cnc3c(N)ncnc32)[C@@H](O)[C@H]1O (stereo not given in full),IC50,[1],"13 nM [protein: interferon-induced endoribonuclease, ribonuclease L, PDB entry 1wdy] (active)"
Oc1c(Cl)cc(Cl)cc1-c1[nH]c(Br)c(Br)c1Br,IC50,[1],"2200 nM [protein: Non-Mevalonate Pathway Enzyme IspD from Arabidopsis thaliana, PDB entry 4nal] (active)"
Oc1c(Br)cc(Br)cc1-c1[nH]c(Br)c(Br)c1Br,IC50,[1],"1400 nM [protein: Non-Mevalonate Pathway Enzyme IspD from Arabidopsis thaliana, PDB entry 4nak] (active)"
Oc1c(Br)cccc1-c1[nH]c(Br)c(Br)c1Br,IC50,[1],"19000 nM [protein: Non-Mevalonate Pathway Enzyme IspD from Arabidopsis thaliana, PDB entry 4nan] (active)"
CC(C)C[C@H](NC(=O)[C@H](CO)NC(=O)[C@H](CO)NC(=O)[C@H](CCC(=O)O)NC(=O)[C@H](Cc1ccc(O)cc1)NC(=O)[C@H](Cc1ccc(O)cc1)NC(=O)[C@H](CCCNC(N)N)NC(=O)[C@@H](N)Cc1c[nH]c2ccccc12)C(=O)N[C@@H](CCC(=O)O)C(=O)N1CCC[C@H]1C(=O)N[C@@H](Cc1ccc(O)cc1)C(=O)N1CCC[C@H]1C(=O)N[C@@H](CC(=O)O)C(=O)O (H-W[Orn(CH(NH2)2)]YYESSLEPYPD-OH),IC50,[1],2 nM [PDB entry 1haa] (active)
CC(C)C[C@H](NC(=O)[C@H](CO)NC(=O)[C@H](CO)NC(=O)[C@H](CCC(=O)O)NC(=O)[C@H](Cc1ccc(O)cc1)NC(=O)[C@H](Cc1ccc(O)cc1)NC(=O)[C@H](CCCNC(N)N)NC(=O)[C@@H](N)Cc1c[nH]cn1)C(=O)N[C@@H](CCC(=O)O)C(=O)N1CCC[C@H]1C(=O)N[C@@H](Cc1c[nH]c2ccccc12)C(=O)N[C@@H](Cc1ccc(O)cc1)C(=O)N1CCC[C@H]1C(=O)N[C@@H](CC(=O)O)C(=O)O (H-H[Orn(CH(NH2)2)]YYESSLEPWYPD-OH),IC50,[1],120 nM [PDB entry 1jbd] (active)
CC(C)C[C@H](NC(=O)[C@H](CO)NC(=O)[C@H](CO)NC(=O)[C@H](CCC(=O)O)NC(=O)[C@H](Cc1ccc(O)cc1)NC(=O)[C@H](Cc1ccc(O)cc1)NC(=O)[C@H](CCCNC(N)N)NC(=O)[C@@H](N)Cc1ccccc1)C(=O)N[C@@H](CCC(=O)O)C(=O)N1CCC[C@H]1C(=O)N[C@@H](Cc1c[nH]c2ccccc12)C(=O)N[C@@H](CC(=O)O)C(=O)N[C@@H](CC(=O)O)C(=O)O (HELM PEPTIDE1{F.[NC(N)NCCC[C@H](N[*:1])C(=O)[*:2]].Y.Y.E.S.S.L.E.P.W.D.D}$$$$V2.0),IC50,[1],4.9 nM [PDB entry 1rgj] (active)
C[C@@H]1Oc2ccc(CN3CC=C(c4ccc(Cl)cc4)CC3)cc2NC1=O,IC50,[1],"3 nM [protein: Poly [ADP-ribose] polymerase 1, PDB entry 4l6s] (active)"
COC(=O)C[C@@H](C)c1n[nH]c2nc(N)[nH]c(=O)c2c1=O,IC50,[1],"376000 nM [protein: Dihydropteroate synthase, PDB entry 4d8a] (active)"
CCC(CC)Oc1cc(C(=O)O)cc(N)c1NC(C)=O,IC50,[1],"8.31 nM [protein: Neuraminidase, PDB entry 4hzz] (active)"
CCc1c(C)nc(-c2ccc(Cl)s2)nc1Nc1ccc(CC(=O)O)cc1,IC50,[1],"32 nM [protein: Catalytic Domain Of Human Phosphodiesterase 4B, PDB entry 4myq] (active)"
CO[C@H](C(=O)O)c1c(C)nc2ccc(Br)cc2c1-c1ccc(Cl)cc1,IC50,"protein: HIV-1 Integrase catalytic core domain (A128T, F185K mutation), PDB entry 4jlh",4000 nM (active)
same,IC50,"protein: HIV-1 Integrase, PDB entry 4dmn",2300 nM (active)
Cc1nc(-c2nc3ccc(Cl)cc3[nH]2)c(C)c(-c2ccccc2)c1[C@H](OC(C)(C)C)C(=O)O,IC50,[1],"5.03 nM [protein: Integrase HIV-1 IN CCD F185K/A128T, PDB entry 4o5b] (active)"
Cc1ccc(-c2c([C@H](OC(C)(C)C)C(=O)O)c(C)nc3ccccc23)cc1C,IC50,[1],"55 nM [protein: HIV-1 Integrase (F185K mutation), PDB entry 4e1m] (active)"
Cc1nc2ccccc2c(-c2cc(F)c3c(c2C)CCCO3)c1[C@H](OC(C)(C)C)C(=O)O,IC50,[1],"67 nM [protein: HIV-1 integrase (F185K mutation), PDB entry 4e1n] (active)"
